# Experimental data: PubChem BioAssay (Tox21)
# Inconclusive results are not listed. Where a call stands in place of a potency, no number is given. Calls of active or inactive are those of the source. Calls follow the shape of the dose curve; as a rule, active = well fitted curve in the direction sought with a large enough effect in the repeat runs; inconclusive = weak or mixed curves; inactive = no such curve, though single readings can be large; an effect the other way counts as inactive or inconclusive.
# Assays:
# [1] = target: Cytochrome P450 2C19 (Homo sapiens) (UniProt P33261); test: Cytochrome P450 Family 2 Subfamily C Member 19 (CYP2C19) small molecule antagonists: luciferase reporter qHTS assay (AID 1671197); also: nearly all actives have a fitted effect of over 65% in size; also: potency is read from the fitted curve at half-maximal effect
# Outline: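 Inhibition of CYP2C19 was scored from loss of luminescence in a P450-Glo proluciferin substrate assay, NADPH-started and run 1 h at 37C, with ketoconazole as positive control.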
# [2] = target: Cytochrome P450 2C9 (Homo sapiens) (UniProt P11712); test: Cytochrome P450 Family 2 Subfamily C Member 9 (CYP2C9) small molecule antagonists: luciferase reporter qHTS assay (AID 1671198); also: nearly all actives have a fitted effect of over 50% in size; also: potency is read from the fitted curve at half-maximal effect
# Outline: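 Enzyme-substrate mix preincubated with compound 10 min at room temperature; reaction started with NADPH regeneration solution, 1 h 37C. Luminescent luciferin product read after 20 min detection reagent.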
# [3] = target: Cytochrome P450 1A2 (Homo sapiens) (UniProt P05177); test: Cytochrome P450 Family 1 Subfamily A Member 2 (CYP1A2) small molecule antagonists: luciferase reporter qHTS assay (AID 1671199); also: nearly all actives have a fitted effect of over 50% in size; also: potency is read from the fitted curve at half-maximal effect
# Outline: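 P450-Glo CYP1A2 enzyme–proluciferin substrate mix with compound 10 min at room temperature, then NADPH regeneration 1 h at room temperature. Luciferin detection reagent added, luminescence read after 20 min; furafylline positive control.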
# [4] = target: Voltage-gated inwardly rectifying potassium channel KCNH2 (Homo sapiens) (UniProt Q12809); test: Human Ether-a-go-go-Related Gene (hERG) channel small molecule antagonists: fluorescence cell-based qHTS assay (AID 1671200);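 also: hERG-expressing U2OS cells given a thallium stimulus after FluxOR II dye loading; series mostly up to about 77 µM; nearly all actives have a fitted effect of over 50% in size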
# Outline: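 Kinetic two-minute fluorescence traces, sampled at 1 s, were collected following thallium stimulus of U2OS cells (1000 per well) that had been cultured overnight at 37 C and loaded with FluxOR II.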
# [5] = target: Cytochrome P450 3A4 (Homo sapiens) (UniProt P08684); test: Cytochrome P450 Family 3 Subfamily A Member 4 (CYP3A4) small molecule antagonists: luciferase reporter qHTS assay (AID 1671201); also: nearly all actives have a fitted effect of over 50% in size; also: potency is read from the fitted curve at half-maximal effect
# Outline: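 Proluciferin-to-luciferin conversion by CYP3A4, NADPH-regenerated, 1 h RT; luminescence read as RLU. Ketoconazole as control.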
# Cytochrome P450 3A4 (Homo sapiens), sequence (P08684 whole entry, looked up): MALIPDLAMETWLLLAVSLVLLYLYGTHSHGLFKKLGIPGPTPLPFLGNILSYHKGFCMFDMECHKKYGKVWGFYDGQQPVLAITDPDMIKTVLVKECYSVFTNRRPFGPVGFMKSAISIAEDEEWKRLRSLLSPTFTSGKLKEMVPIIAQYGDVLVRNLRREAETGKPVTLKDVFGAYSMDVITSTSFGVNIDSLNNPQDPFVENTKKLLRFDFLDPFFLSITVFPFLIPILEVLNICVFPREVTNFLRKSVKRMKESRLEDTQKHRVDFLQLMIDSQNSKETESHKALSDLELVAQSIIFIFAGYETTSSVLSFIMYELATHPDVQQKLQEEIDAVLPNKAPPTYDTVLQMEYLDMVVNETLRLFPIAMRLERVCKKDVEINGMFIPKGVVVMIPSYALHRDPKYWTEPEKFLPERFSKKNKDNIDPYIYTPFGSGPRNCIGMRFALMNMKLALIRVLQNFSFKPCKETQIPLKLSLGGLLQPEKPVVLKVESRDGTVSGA
# Cytochrome P450 2C19 (Homo sapiens), sequence (P33261 whole entry, looked up): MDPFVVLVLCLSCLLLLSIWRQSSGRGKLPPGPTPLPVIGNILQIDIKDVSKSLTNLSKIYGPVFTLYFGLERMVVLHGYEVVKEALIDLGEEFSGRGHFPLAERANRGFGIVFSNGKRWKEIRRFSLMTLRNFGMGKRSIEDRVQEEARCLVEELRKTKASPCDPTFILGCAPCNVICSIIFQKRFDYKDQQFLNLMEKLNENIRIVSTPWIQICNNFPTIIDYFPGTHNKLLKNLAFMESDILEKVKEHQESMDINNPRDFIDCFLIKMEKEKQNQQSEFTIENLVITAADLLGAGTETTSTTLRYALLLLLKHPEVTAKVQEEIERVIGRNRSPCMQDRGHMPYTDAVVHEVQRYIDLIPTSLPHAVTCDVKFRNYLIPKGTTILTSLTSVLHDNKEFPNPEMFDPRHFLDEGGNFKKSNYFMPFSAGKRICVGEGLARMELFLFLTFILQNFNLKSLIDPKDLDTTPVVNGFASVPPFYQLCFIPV
# Voltage-gated inwardly rectifying potassium channel KCNH2 (Homo sapiens), sequence (Q12809 whole entry, looked up): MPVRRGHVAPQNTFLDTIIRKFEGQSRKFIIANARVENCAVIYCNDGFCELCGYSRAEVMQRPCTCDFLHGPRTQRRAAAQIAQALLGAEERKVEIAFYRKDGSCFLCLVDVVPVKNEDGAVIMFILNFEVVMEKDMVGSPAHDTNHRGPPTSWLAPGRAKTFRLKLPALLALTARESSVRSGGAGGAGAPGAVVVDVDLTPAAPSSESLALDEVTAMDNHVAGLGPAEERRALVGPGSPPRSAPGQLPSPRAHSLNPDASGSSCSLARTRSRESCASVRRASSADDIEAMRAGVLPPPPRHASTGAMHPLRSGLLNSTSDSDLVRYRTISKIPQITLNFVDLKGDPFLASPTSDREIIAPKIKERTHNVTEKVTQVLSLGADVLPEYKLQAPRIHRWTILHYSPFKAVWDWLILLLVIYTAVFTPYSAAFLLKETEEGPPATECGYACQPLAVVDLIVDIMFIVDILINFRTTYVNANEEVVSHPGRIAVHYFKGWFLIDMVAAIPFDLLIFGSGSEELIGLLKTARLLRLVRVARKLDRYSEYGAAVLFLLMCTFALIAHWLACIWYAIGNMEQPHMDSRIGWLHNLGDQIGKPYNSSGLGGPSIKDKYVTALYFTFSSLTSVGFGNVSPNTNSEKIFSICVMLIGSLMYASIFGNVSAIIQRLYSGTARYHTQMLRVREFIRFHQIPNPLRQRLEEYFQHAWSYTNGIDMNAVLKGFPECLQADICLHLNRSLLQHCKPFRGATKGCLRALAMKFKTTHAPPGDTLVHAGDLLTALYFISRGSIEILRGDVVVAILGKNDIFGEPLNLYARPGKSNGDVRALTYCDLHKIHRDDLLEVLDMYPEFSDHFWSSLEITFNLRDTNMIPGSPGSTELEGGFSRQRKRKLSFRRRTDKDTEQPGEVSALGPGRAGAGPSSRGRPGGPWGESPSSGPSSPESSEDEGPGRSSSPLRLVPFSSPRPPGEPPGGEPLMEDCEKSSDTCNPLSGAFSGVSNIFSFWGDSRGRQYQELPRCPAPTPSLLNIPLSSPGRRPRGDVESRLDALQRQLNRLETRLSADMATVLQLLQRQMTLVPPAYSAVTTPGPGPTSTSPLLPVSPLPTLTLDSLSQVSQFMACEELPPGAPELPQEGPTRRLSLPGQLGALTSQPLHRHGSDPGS
# Cytochrome P450 1A2 (Homo sapiens), sequence (P05177 whole entry, looked up): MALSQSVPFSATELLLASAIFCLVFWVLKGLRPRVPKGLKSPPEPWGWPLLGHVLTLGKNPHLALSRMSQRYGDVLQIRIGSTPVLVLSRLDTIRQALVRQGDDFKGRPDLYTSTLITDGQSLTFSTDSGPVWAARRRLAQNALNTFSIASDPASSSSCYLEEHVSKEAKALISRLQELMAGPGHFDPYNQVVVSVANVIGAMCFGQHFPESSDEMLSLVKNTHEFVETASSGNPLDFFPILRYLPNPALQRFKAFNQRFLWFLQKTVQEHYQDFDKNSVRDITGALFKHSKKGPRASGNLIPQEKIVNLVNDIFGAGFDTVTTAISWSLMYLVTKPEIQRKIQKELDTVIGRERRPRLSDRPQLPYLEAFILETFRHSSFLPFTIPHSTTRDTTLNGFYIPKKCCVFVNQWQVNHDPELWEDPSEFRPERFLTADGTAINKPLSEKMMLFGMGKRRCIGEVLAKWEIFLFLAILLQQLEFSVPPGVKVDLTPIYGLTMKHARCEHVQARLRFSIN
# Cytochrome P450 2C9 (Homo sapiens), sequence (P11712 whole entry, looked up): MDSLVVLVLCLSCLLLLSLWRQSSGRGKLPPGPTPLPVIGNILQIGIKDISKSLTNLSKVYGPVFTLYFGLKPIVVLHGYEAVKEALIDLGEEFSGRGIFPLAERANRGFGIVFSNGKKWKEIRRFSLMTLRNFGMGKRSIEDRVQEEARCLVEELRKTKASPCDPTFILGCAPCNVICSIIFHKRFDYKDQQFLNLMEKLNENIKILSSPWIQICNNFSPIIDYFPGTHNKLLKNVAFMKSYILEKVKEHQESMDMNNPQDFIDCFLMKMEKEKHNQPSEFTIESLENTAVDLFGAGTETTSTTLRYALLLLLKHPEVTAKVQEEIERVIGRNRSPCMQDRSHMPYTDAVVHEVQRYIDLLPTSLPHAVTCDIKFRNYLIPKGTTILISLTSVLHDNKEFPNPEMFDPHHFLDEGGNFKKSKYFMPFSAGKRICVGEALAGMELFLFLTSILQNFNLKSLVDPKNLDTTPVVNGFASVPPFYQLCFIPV
SMILES,Potency [1],Potency [2],Potency [3],Potency [4],Potency [5]
COc1c(N2CCNC(C)C2)c(F)cc2c(=O)c(C(=O)O)cn(C3CC3)c12 (configuration not stated),inactive,inactive,inactive,inactive,inactive
NCCCC[C@H](N[C@@H](CCc1ccccc1)C(=O)O)C(=O)N1CCC[C@H]1C(=O)O,inactive,,,,
COc1cc(C(=O)OC(COCCC(C)C)CN2CCOCC2)cc(OC)c1OC (configuration not stated),3.47 µM (active),3.09 µM (active),inactive,,
CC1CCC(CO)CC1 (configuration not stated),inactive,inactive,inactive,inactive,inactive
CCOC(=O)c1ccccc1,inactive,inactive,inactive,inactive,inactive
Nc1c2c(nc3c1CCC3)CCCC2,inactive,inactive,inactive,inactive,inactive
COC(=O)Nc1ccc(Cl)c(Cl)c1,17.7 µM (active),70.6 µM (active),5.61 µM (active),,inactive
Cc1ccc(C(=O)c2ccccc2)cc1,10 µM (active),31.7 µM (active),31.7 µM (active),,inactive
CC1(C)OC[C@@H](COC(=O)CCc2ccc(OC[C@@H](O)CNCCNC(=O)N3CCOCC3)cc2)O1,inactive,inactive,inactive,inactive,inactive
Cc1ncc(COP(=O)(O)O)c(C=O)c1O,inactive,inactive,17.4 µM (active),inactive,inactive
[O-][n+]1cccc(CO)c1,inactive,inactive,inactive,inactive,inactive
CC(C#N)(CCC(=O)O)N=NC(C)(C#N)CCC(=O)O (configuration not stated),inactive,inactive,inactive,inactive,inactive
CCCCCCCCCCCCCCCCCCO,inactive,inactive,inactive,inactive,inactive
CC(C)(C)OC(=O)c1cccc(N)c1,25.9 µM (active),32.6 µM (active),7.29 µM (active),inactive,16.3 µM (active)
CC1=NS(=O)(=O)c2cc(Cl)ccc2N1,inactive,inactive,15.5 µM (active),inactive,inactive
CC1=NN(c2cccc(S(=O)(=O)O)c2)C(=O)C1,inactive,inactive,44.8 µM (active),inactive,inactive
CC(C)CCCO,inactive,inactive,inactive,inactive,inactive
O=[N+]([O-])c1ccc(/C=N\O)o1,inactive,inactive,27.5 µM (active),inactive,inactive

SMILES,Potency [1],Potency [2],Potency [3],Potency [4],Potency [5]
CCN(Cc1ccccc1)c1ccccc1,1.76 µM (active),35.1 µM (active),35.1 µM (active),inactive,inactive
CC(=O)N[C@H]1[C@H]([C@H](O)[C@H](O)CO)OC(C(=O)O)=C[C@@H]1N=C(N)N,inactive,inactive,inactive,inactive,inactive
CCCCOC(=O)CCC(C)=O,inactive,inactive,inactive,inactive,inactive
CC(C)[C@H]1CC[C@@H](C)CC1=O,inactive,inactive,inactive,,inactive
CCNS(=O)(=O)c1ccc(C)cc1,20.6 µM (active),inactive,41.1 µM (active),inactive,inactive
COc1ccccc1OCC1CNC(=O)O1 (configuration not stated),inactive,inactive,inactive,,inactive
Nc1ccn([C@@H]2O[C@H](CO)[C@@H](O)C2(F)F)c(=O)n1,inactive,inactive,inactive,,inactive
C=CC(=O)OCCCl,81.5 µM (active),inactive,40.8 µM (active),inactive,inactive
C[N+](C)(CCOc1ccccc1)Cc1cccs1,inactive,inactive,inactive,,inactive
CCC(=O)OCc1ccccc1,inactive,inactive,inactive,inactive,inactive
C=C(C)C(=O)OCC(O)CO (configuration not stated),inactive,inactive,inactive,inactive,inactive
CCCCc1ccc2c(n1)[C@@H](c1ccc(OC)cc1C[C@H](C)C(=O)O)[C@H](C(=O)O)[C@H]2c1ccc2c(c1)OCO2,inactive,35.6 µM (active),inactive,inactive,inactive
CNCCO,inactive,inactive,inactive,inactive,inactive
CC(C)(CCC(=O)O)C(=O)O,inactive,inactive,28.6 µM (active),inactive,inactive
CCCC(C)C(=O)OCC (configuration not stated),inactive,inactive,inactive,,inactive
[Ca+2],inactive,inactive,inactive,inactive,inactive
O=Cc1cccc(Br)c1,18.3 µM (active),40.9 µM (active),16.3 µM (active),inactive,81.7 µM (active)
